# Assay outcomes deposited in PubChem by National Center for Advancing Translational Sciences (NCATS).
# The list is not random: actives were taken first. Their share in the collection is about 19%.
# BCR signal inh – blocks chronic active B-cell receptor signaling; ABC-DLBCL IkBa-CBG/CBR reporter, luminescence ratio, 4 h; Potency, µM (highest dose often 46.1 µM), inactives show at the top dose activity change, negative = inhibition, most hits filed as inhibitors; actives 0.05% (n = 340,000); AID 493014; active = well fitted inhibition curve with a large enough effect in the signal ratio, with a control signal flat, not every such curve was filed as active; inconclusive = small, poorly fitted or top-dose-only effect, or effect the other way, or a change in a side signal; the % refers to the signal ratio;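 also: potency is read from the fitted curve at half-maximal effect; plate controls were basal doxycycline-induced cells for no effect and cells given 10 µM MG132 for full effect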
#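 TMD8 human ABC-DLBCL cells with doxycycline-inducible IκBα–green luciferase fusion and unfused red luciferase, in 0.5% FBS medium; compounds up to 46 uM, 4 h at 37C. Green/red luminescence ratio, filter-overlap corrected, fitted to concentration-response curves.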
# IL-1B inflam inh – inhibitors of inflammasome signaling (IL-1 beta secretion); THP-1 LPS/ATP IL-1B secretion, AlphaLISA, 16 h; active compounds read low; activity change, % at 57.5 µM; actives 4.7% (n = 360,000); in the data active = activity change below about -50%; inconclusive = mostly about -30% to -49%; also: % is scaled to controls: 0 for no effect and ±100 for the full control effect
#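 Secreted IL-1B measured by AlphaLISA bead assay after 16 h compound exposure of THP-1 cells; compounds (final up to 57.5 uM) added 1 h before LPS (250 ng/mL) and ATP (1.25 mM) stimulation; lower signal means less secretion.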
# DT40 TDP1 no CPT – qHTS for Inhibitors of human tyrosyl-DNA phosphodiesterase 1 (TDP1): qHTS in cells in absence of CPT; DT40 Tdp1-/- hTDP1 cells, no CPT, ATP luminescence, 48 h; Potency, µM (top dose mostly 46.2 µM), for inactives: at the top dose activity change, negative = growth inhibition, actives largely listed as inhibitors; actives 15% (n = 420,000); also: potency is read from the fitted curve at half-maximal effect; % is scaled to controls: 0 for no effect and ±100 for the full control effect; nearly all actives have a fitted effect of over 55% in size
#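 Stably hTDP1-transfected Tdp1-null chicken DT40 cells were treated with library compounds minus camptothecin and grown for at least 48 hr at 37 °C, after which cellular ATP was quantified by luminescence.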
# SW480 rereplic – inducers of DNA re-replication in SW480 colon cancer cells. SW480 DNA re-replication, Hoechst DNA content imaging, 48 h. Potency, µM (series often up to 46.1 µM), without a hit: at the top dose re-replication activation, most hits filed as activators. actives 1.8% (n = 340,000). AID 624297; also: potency is read from the fitted curve at half-maximal effect; % of control where 0% means no effect; nearly all actives have a fitted effect of over 55% in size
#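 Hoechst fluorescence of nuclei (405 nm excitation, 500-530 nm emission) measured by plate-scanning imager after 48 hr compound exposure at 37 C; re-replication scored as increased number of nuclei with elevated intensity.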
# MCF10A rereplic – induces DNA re-replication in MCF 10a normal breast cells | MCF 10A DNA re-replication, Hoechst nuclear intensity, 48 h | Potency, µM (highest dose often 46.1 µM), without a hit: top-dose activity, positive = re-replication, actives largely listed as activators | actives 2.9% (n = 350,000) | AID 624296; also: potency is read from the fitted curve at half-maximal effect; % of control where 0% means no effect; nearly all actives have a fitted effect of over 50% in size
# TDP1 cell CPT – growth inhibition of DT40 Tdp1-/-;hTDP1 cells with camptothecin (screen for TDP1 inhibitors); chicken DT40 Tdp1-/-;hTDP1 cells + 20 nM CPT, ATP luminescence, 48 h; Potency, µM (highest dose often 46.2 µM), for inactives: at the highest dose activity change, negative = growth inhibition, most hits filed as inhibitors; actives 12% (n = 420,000); also: potency is read from the fitted curve at half-maximal effect; % is scaled to controls: 0 for no effect and ±100 for the full control effect; nearly all actives have a fitted effect of over 55% in size
#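 Chicken DT40 Tdp1-/- cells complemented with human TDP1, 400 cells/well, exposed to compounds plus 20 nM camptothecin for at least 48 h at 37 C; viability read as ATP content by CellTiter-Glo luminescence.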
# An asterisk follows results filed as active; i = inactive; ? = inconclusive; nt = no result shown; [ ] = dose if it differs, or a comment. Unless noted, calls follow the shape of the dose curve; as a rule, active = well fitted curve in the direction sought with a large enough effect; inconclusive = small, poorly fitted or top-dose-only effect, or another doubt; inactive = no such curve, though single readings can be large; an effect the other way counts as inactive or inconclusive.
SMILES,BCR signal inh,IL-1B inflam inh,DT40 TDP1 no CPT,SW480 rereplic,MCF10A rereplic,TDP1 cell CPT
CCn1c(SCC(=O)N/N=C/C=C/c2ccco2)nc2ccccc21,?,0.0,?,16.4µM*,20.6µM*,?
Cn1cnnc1SCCOc1ccc(Cl)cc1,-1.8%,-80.0*,-2.1%,-1.2%,0.2%,-20.6%
Cc1cc(C)cc(OCCCn2c(-c3ccc(Cl)cc3)nc3ccccc3c2=O)c1,nt,nt,-2.9%,nt,nt,-13.2%
COC(=O)C1C=CC(OC2OC(COC(C)=O)C(OC(C)=O)C(OC(C)=O)C2OC(C)=O)n2c(=O)n(-c3ccccc3)c(=O)n21 (configuration not stated),nt,-10.2,0.82µM*,?,1.64µM*,0.731µM*
Cc1[nH]nc(-c2ccc(OCc3cnn(-c4ccccc4)c3)cc2O)c1Oc1ccccc1F,-7.6%,27.0,20.6µM*,14.6%,2.4%,?
CCCNC(=O)C1(C)CCCN(Cc2ccc(C)cc2)C1 (configuration not stated),nt,18.7,?,nt,nt,-28.8%
Cc1nn(CCCC(=O)Nc2sc3c(c2C#N)CCC3)c(C)c1[N+](=O)[O-],?,-6.1,?,4.8%,16.3%,-27.7%
Cn1c(CNC(=O)CNC(=O)Cc2ccc(F)cc2)cc(=O)n(C)c1=O,-1.2%,21.4,10.9%,-1.6%,-6.2%,-14.7%
Cc1nnsc1C(=O)NC1CCCc2c1cnn2-c1ccccc1F (configuration not stated),0.3%,3.5,18.4µM*,-10.1%,?,10.3µM*
c1ccc(NC2=Nc3ccccc3CS2)cc1,?,11.3,-6.2%,?,-2.7%,-17.7%
CNc1nc(-c2ccccc2)nnc1C(F)(F)F,-1.8%,-17.4,-15.4%,1.5%,-0.8%,-7.7%
COC(=O)c1ccc(Cl)cc1NC(=O)N1CCCn2nc(C)cc21,nt,nt,-13.6%,nt,nt,-16.4%
CCN1CCN(C2=C(NS(=O)(=O)c3ccc(C)cc3)C(=O)c3ccccc3C2=O)CC1,-0.8%,29.7,20.6µM*,20.6µM*,11.6%,11.6µM*
COc1ccc(-c2nc(SC)n(C)c(=O)c2C#N)cc1OC,5.8%,-76.3*,?,1.2%,?,?
O=C(c1ccccn1)N1CCN(c2cccc(C(F)(F)F)c2)CC1,5.5%,-3.2,-12.5%,-58.7%,-3.3%,-28.1%
COc1cc(SC)ccc1C(=O)N1CCn2c3c(c4cc(C)ccc42)CCCC31 (configuration not stated),nt,nt,?,nt,nt,-2.5%
Cc1cc(C)n2c(=O)[nH]nc2c1,nt,17.5,3.8%,-23.4%,-4.9%,-0.6%
COc1ccc(CCn2c(=N)c(C(=O)NC3CCCC3)cc3c(=O)n4cccc(C)c4nc32)cc1,-2.9%,5.4,1.84µM*,?,248.3%,1.46µM*
CN1C[C@H]2CON(C)[C@H]2C[C@H]1c1cccc(-c2ccccc2)c1,nt,-5.7,-16.3%,18.7%[9.22 µM],-17.8%,-2.4%
CCc1n[nH]c(=S)n1/N=C/c1ccc(N(CC)CC)cc1,11.2µM*,20.4,?,-1.8%,3.5%,?
CCOC(=O)c1cc(C#N)c(N2CCN(C(=O)c3cccc(C(F)(F)F)c3)CC2)nc1C(F)(F)F,9.4%,?,14.6µM*,7.0%,20.5%,?
CC(C)(C)OC(=O)NCCCC[C@H](NC(=O)c1nc[nH]c1C(=O)NCc1ccccc1)C(=O)OC(C)(C)C,-0.9%,?,?,4.0%[9.22 µM],?,?
COC(=O)c1cc(NC(=O)Cn2ncc3c2-c2ccccc2OC3)cc(C(=O)OC)c1,nt,nt,-26.1%,nt,nt,-25.4%
CCN(C(=O)CCc1nc(-c2ccc(C)cc2)no1)c1cccc(Cl)c1,nt,nt,?,nt,nt,20.6µM*
CCOC(=O)C1CCN(C(=O)c2cc3c(C)cc(C)cc3[nH]2)CC1,?,11.9,?,13.9%,-8.7%,-19.6%
SMILES,BCR signal inh,IL-1B inflam inh,DT40 TDP1 no CPT,SW480 rereplic,MCF10A rereplic,TDP1 cell CPT
CSCc1cc(N2CCOCC2)nc(SCc2ccc(Cl)c(Cl)c2)n1,7.8%,-6.6,-16.4%,5.0%,5.9%,20.6µM*
COc1ccc(S(=O)(=O)N2CCCCC2)cc1NS(=O)(=O)c1ccccc1,?,18.5,-5.1%,0.7%,-3.1%,-1.8%
C=C(C)Cn1c(SCC(=O)N/N=C/c2c(O)ccc3ccccc23)nc2ccccc2c1=O,-0.8%,28.0,6.51µM*,?,?,7.31µM*
Cc1nc(Cc2nnc(SCC(=O)N3c4ccccc4NC(=O)C3(C)C)o2)cs1,nt,32.4,16.4µM*,nt,nt,-29.4%
CN(c1ccccc1)C1CCCCC1NS(=O)(=O)c1ccc(Cl)cc1 (configuration not stated),20.3%,72.9,23.1µM*,-4.7%,?,?
O=C1N=C(N2CCCC2)S/C1=C\C=C\c1ccccc1,?,2.8,-28.1%,-12.1%,8.2%,-3.2%
O/N=C(/C[n+]1ccsc1)c1ccc(I)cc1,nt,nt,3.55µM*,nt,nt,5.01µM*
CCCc1[nH]n(-c2ccc([N+](=O)[O-])cc2)c(=O)c1C=NCCc1c[nH]c2ccccc12,?,7.7,?,0.6%,3.2%,?
CCOC(=O)c1c(NC(=O)COc2cccc(C(F)(F)F)c2)sc2c1CCC(C)C2 (configuration not stated),nt,nt,-29.6%,nt,nt,-15.1%
CCOC(=O)c1nn(-c2ccc(F)cc2)c(-c2ccccc2)c1C(=O)c1ccccc1,7.2%,6.2,16.4µM*,?,24.8%,?
COCCCn1c(=O)c2sccc2n2c(CCCC(=O)Nc3cccc(C(F)(F)F)c3)nnc12,nt,nt,20.6µM*,nt,nt,16.4µM*
COc1ccccc1NC(=O)CSc1ccc(-c2ccccn2)nn1,-9.9%,i,?,26.6%,?,?
Cc1occc1-c1nnc(SCC(=O)Nc2nccs2)n1CCc1ccccc1,?,-11.9,18.4µM*,-38.6%,-5.8%,14.6µM*
C[C@H](CO)N1C[C@H](C)[C@@H](CN(C)S(=O)(=O)c2ccc(F)cc2)Oc2c(NC(=O)CCC(F)(F)F)cccc2C1=O,-0.6%,?,-1.3%,2.3%,-5.5%,?
CCCN1C(=O)c2cc(C(=O)Nc3ccccc3OC)ccc2C1Nc1ccccc1OC (configuration not stated),-9.6%,-0.1,?,9.1%,28.8%,?
COc1cc(/C=C/c2cc[n+](C)cc2)ccc1OCC(=O)Nc1ccccc1,8.0%,-16.4,-28.3%,18.4µM*,7.0%,-3.9%
CCC(=O)Nc1cccc(NC(=S)NC(=O)c2ccc(Cl)cc2)c1,?,11.4,14.6µM*,-3.8%,6.9%,18.4µM*
